Screening results (PubChem)
ALDH1A1 inh – inhibitors of human aldehyde dehydrogenase 1A1; Purified ALDH1A1, NADH fluorescence, propionaldehyde substrate; 220,000 compounds, 7.3% hits; Potency, µM (doses to about 75.3 µM), for inactives: at the highest dose activity, negative = inhibition, hits mostly inhibitors; active means well fitted inhibition curve with a large enough effect, not every such curve was filed as active; inconclusive means small, poorly fitted or top-dose-only effect, or another doubt; inactive means no such curve, though single readings can be large or run the other way;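 further: potency means the concentration at half of the fitted maximal effect; plate controls were no enzyme wells and a reference inhibitor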
HPGD inh – blocks human HPGD enzyme activity; P15428; purified HPGD, NADH fluorescence kinetic, PGE2 substrate; AID 894; Potency, µM, for inactives: at the highest dose activity change, negative = inhibition, most hits filed as inhibitors; 150,000 compounds, 4.3% hits; active means well fitted inhibition curve with a large enough effect, not every such curve was filed as active; inconclusive means small, poorly fitted or top-dose-only effect, or another doubt; inactive means no such curve, though single readings can be large or run the other way; further: potency means the concentration at half of the fitted maximal effect
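20 nM HPGD preincubated 15 min at room temperature with compound in 50 mM Tris-HCl pH 8, 0.01% Tween 20. Started with 1 mM NAD+ and 30 uM prostaglandin E2; NADH fluorescence (360/450 nm) read 5 times over 30-s intervals, last minus first.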
IMPase inh – cell-permeable inhibitors of inositol monophosphatase (IMPase). CHO-M1 cells, IP1 accumulation, HTRF TR-FRET ratio. P97697. 120,000 tested, under 10 active. inhibition (IP1 accumulation), % at 46.1 µM; active means well fitted curve in the direction sought with a large enough effect in the signal ratio, not every such curve was filed as active; inconclusive means small, poorly fitted or top-dose-only effect, or a change in a side signal; inactive means no such curve, though single readings can be large or run the other way; the % refers to the signal ratio;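 further: cells stimulated with carbachol in lithium chloride buffer; plate controls were DMSO basal wells for no effect and reference inhibitor wells for full effect; higher means more IMPase inhibition seen as more IP1 and lower FRET ratio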
Target sequence (P97697 whole entry, looked up): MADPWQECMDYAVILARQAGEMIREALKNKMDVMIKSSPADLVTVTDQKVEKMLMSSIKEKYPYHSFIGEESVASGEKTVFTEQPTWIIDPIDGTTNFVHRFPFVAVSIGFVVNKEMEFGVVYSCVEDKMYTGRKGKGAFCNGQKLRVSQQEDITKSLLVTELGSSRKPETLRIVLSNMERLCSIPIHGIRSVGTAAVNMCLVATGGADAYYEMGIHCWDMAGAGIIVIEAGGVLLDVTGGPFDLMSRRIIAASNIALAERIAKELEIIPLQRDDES
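Elevated IP1 in lysates lowers TR-FRET signal (665/620 ratio and 620 channel reported). Cells were CHO-M1, given carbachol (50 uM as added) plus 50mM LiCl, pH 7.4, 30 min, 37C; compounds titrated up to 46 uM; AC50 by Hill equation.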
IMPase Li inh – membrane-permeable IMPase blocker, potentiated with lithium; CHO-M1 cells, IP1 TR-FRET (IP-One), carbachol + lithium; Potency, µM (highest dose often 59.4 µM), for the others: at the top dose activity, negative = IMPase inhibition, hits mostly inhibitors; 210,000 compounds, 0.35% hits;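 further: IP1 builds up when IMPase is blocked and the TR-FRET signal falls; potency means the concentration at half of the fitted maximal effect; plate controls were basal vehicle for no effect and high inhibitor control for full effect; nearly all actives have a fitted effect of over 50% in size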
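Readout is a homogeneous TR-FRET IP1 immunoassay (Ex 320, Em 665 and 620), where raised cytosolic IP1 lowers signal. Cells were CHO-M1 treated 30 min at 37C with test compounds plus a little lithium; AC50 values came from Hill-equation fitting.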
NPSR antag – antagonists of human neuropeptide S receptor cAMP signaling; Q6W5P4; CHO-NPSR cells, cAMP TR-FRET, antagonist mode; Potency, µM (doses to about 38.3 µM), without a hit: at the highest dose activity change, negative = inhibition, most hits filed as inhibitors; 220,000 compounds, 1% hits; AID 1461; further: potency means the concentration at half of the fitted maximal effect; nearly all actives have a fitted effect of over 50% in size
Target sequence (Q6W5P4 whole entry, looked up): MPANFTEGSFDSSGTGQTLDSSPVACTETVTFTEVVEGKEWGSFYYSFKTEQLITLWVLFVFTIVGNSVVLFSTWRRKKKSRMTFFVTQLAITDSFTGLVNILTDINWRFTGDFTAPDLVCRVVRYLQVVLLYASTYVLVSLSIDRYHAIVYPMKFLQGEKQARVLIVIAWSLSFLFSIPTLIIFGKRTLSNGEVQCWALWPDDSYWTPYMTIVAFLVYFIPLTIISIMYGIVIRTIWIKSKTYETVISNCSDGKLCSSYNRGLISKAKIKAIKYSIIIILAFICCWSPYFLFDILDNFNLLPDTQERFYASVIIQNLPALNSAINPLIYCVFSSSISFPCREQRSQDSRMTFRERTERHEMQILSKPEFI
PNC assembly inh – perinucleolar compartment assembly inhibition. 140,000 compounds, 3.1% hits. AID 2417. activity change (PNC), negative = inhibition, % at 10 µM. PC3M PTB-GFP, PNC prevalence imaging, 16 h; hits give low values;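 active means readout at or below -70, meaning at least 70% loss of cells showing the perinucleolar compartment, a nuclear body marking cancer cells; inconclusive means readout between -30 and a set limit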;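 further: plate controls were DMSO wells for no effect and camptothecin positive control wells for full effect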
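PC3M cells stably expressing PTB-GFP, 750–1000 cells/well, treated 16 h at 37 °C with compound (23 nl of library stock), in duplicate. After paraformaldehyde fixation and Hoechst stain, imaged at 20x; PNC prevalence scored by image analysis.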
* = called active by the depositor; ? = inconclusive; nt = not tested or not shown; [ ] = dose if it differs, or a comment. A selection: hits, their analogues and other compounds. The true share with any hit is near 11%. Unless noted, the call rests on the fitted dose curve; in most records, active means well fitted curve in the direction sought with a large enough effect; inconclusive means small, poorly fitted or top-dose-only effect, or another doubt; inactive means no such curve, though single readings can be large; an effect the other way counts as inactive or inconclusive. Unless noted, on the % scale 0 is the no-effect control and ±100 the full control effect.

SMILES	ALDH1A1 inh	HPGD inh	IMPase inh	IMPase Li inh	NPSR antag	PNC assembly inh
Cc1nc(=O)c(-c2ccccc2)c(C)n1CC1CCCO1 (stereo not drawn)	10%	-7%	-2	-6%[38.3 µM]	-10%[46.1 µM]	31
Cc1ccc(NC(=O)CSc2nnc(C3COc4ccccc4O3)o2)c(Cl)c1 (stereo not drawn)	2.8µM*	nt	nt	0%	-2%	nt
O=C(c1cccc2ccccc12)C1CCCN(C(=O)CCCn2cncn2)C1 (stereo not drawn)	10µM*	nt	nt	-1%	17%	nt
Cc1cc(-c2ccccc2)nc(SCC(=O)N2CCCC2)n1	-1%	nt	nt	-3%	-4%	nt
CCOC(=O)c1c(C)[nH]c(C(=O)CN2CC(C)OC(C)C2)c1C (stereo not drawn)	7.9µM*	-4%	-5	1%[38.3 µM]	-4%[46.1 µM]	18
COc1cc(OC)cc(-n2nnnc2SCC(=O)Nc2ccc(C(C)=O)cc2)c1	-1%	-23%	-5	3.5µM*	9%[46.1 µM]	43
COCCn1nnnc1C(c1ccc(OC)cc1)N1CCC(C)CC1 (stereo not drawn)	-16%	-13%	7	16%[38.3 µM]	-6%[46.1 µM]	21
CCNc1sc(S(C)(=O)=O)nc1S(=O)(=O)c1ccc(Cl)cc1	-8%	nt	nt	4%	-1%	nt
O=C(N/N=C/c1ccccn1)c1ccc([N+](=O)[O-])cc1	-7%	nt	nt	5%	-25%	nt
Cn1c(=O)c2c(nc(/C=C/c3cccc(Cl)c3)n2C)n(C)c1=O	?	?	nt	-7%	-16%[46.1 µM]	nt
CCCCCc1c(C)nc(N2CCc3ccccc3C2)[nH]c1=O	10%	-20%	2	12%[38.3 µM]	-6%[46.1 µM]	-117*
CCOc1ccccc1C1C2C(=O)N(c3ccccc3)C(=O)C2ON1c1ccccc1 (stereo not drawn)	22µM*	-18%	10	18%[38.3 µM]	0%[46.1 µM]	20
C=CCC(Nc1ccco1)c1ccccc1 (stereo not drawn)	22µM*	-20%	-8	29%[38.3 µM]	-13%[46.1 µM]	18
CC(C)c1nnc(NC(=O)c2sc3ccccc3c2Cl)s1	?	-21%	-3	-28%[38.3 µM]	-8%[46.1 µM]	0
O=C(CN1CCCCCCC1)N/N=C/c1ccccc1F	?	32µM*	nt	9%	3%	?
CCOc1cc(C2NC(=S)NC(C)=C2C(=O)Nc2ccc(OC)cc2)ccc1O (stereo not drawn)	?	-9%	nt	-3%	3%	?
O=C(COC(=O)c1ccccn1)NC12CC3CC(CC(C3)C1)C2	7%	0%	7	10%[38.3 µM]	-10%[46.1 µM]	30
Cc1noc(C)c1COC(=O)C(c1ccccc1)c1ccccc1	11µM*	nt	nt	24%	-26%	nt
CCN(CC)C(=O)CSc1nc2cc3c(cc2c(=O)n1CCCCCC(=O)NCc1ccc(OC)cc1)OCO3	-5%	nt	nt	11%	-59%	nt
Cc1noc(C)c1CSc1nnc(-c2cccnc2)n1C1CCCCC1C (stereo not drawn)	-12%	-5%	4	-11%[38.3 µM]	-15%[46.1 µM]	29
CCOc1ccc(Cc2nc(N)nc(N)n2)cc1	11%	-11%	-8	5%	4%[46.1 µM]	-100*
CN(CC(=O)OCC(=O)NCC(F)(F)F)S(=O)(=O)c1ccc(Cl)cc1	2%	nt	nt	-7%	16%	nt
Cc1ccc2cc(CN(CC3CCCO3)C(=S)NCc3ccco3)c(=O)[nH]c2c1C (stereo not drawn)	22µM*	-11%	9	1%	6%	?
C/C(=N\NS(=O)(=O)c1ccc(C)c([N+](=O)[O-])c1)c1cccs1	32µM*	nt	nt	-2%	0%	nt
CCCCc1nc(NCCN2CCOCC2)c(C#N)c2c1COC(C)(C)C2	11µM*	-18%	3	1%[38.3 µM]	-12%[46.1 µM]	-9
SMILES	ALDH1A1 inh	HPGD inh	IMPase inh	IMPase Li inh	NPSR antag	PNC assembly inh
Cc1ccc(N2CC(C(=O)N3CCc4ccccc43)CC2=O)cc1 (stereo not drawn)	-4%	-16%	5	25%[38.3 µM]	2%[46.1 µM]	43
CN(C(=O)c1ccc2c(c1)OCO2)C1(C(=O)NC2CCCCC2)CCCCC1	?	nt	6	nt	9%[46.1 µM]	?
COc1cccc(-n2c(COc3ccccc3C)nnc2SCC(=O)O)c1	0%	-25%	-4	-11%[38.3 µM]	-4%[46.1 µM]	?
COc1ccc(C2=NOC(C(=O)NC(C)C)C2)cc1 (stereo not drawn)	11%	-5%	-9	-4%[38.3 µM]	5%[46.1 µM]	-23
CCC(c1nnnn1C1CCCC1)N1CCN(Cc2ccccc2)CC1 (stereo not drawn)	14µM*	-6%	12	9%	9%[46.1 µM]	?
O=C(CSc1nnc(C2COc3ccccc3O2)o1)N1CCCC1 (stereo not drawn)	?	nt	nt	-3%	11%	nt
Cc1cccc(C(=O)N[C@H](C(=O)Nc2cccc(S(=O)(=O)N3CCCC3)c2)C(C)C)c1	nt	nt	nt	nt	-20%	nt
S=c1[nH]nc(-c2cc(-c3ccccc3)n[nH]2)n1/N=C/c1cccs1	10%	nt	nt	nt	30%	nt
C=CCn1c(SCC(=O)NCC2CCCO2)nc2scc(-c3ccco3)c2c1=O (stereo not drawn)	25µM*	-26%	-11	21%[38.3 µM]	-17%[46.1 µM]	-13
Cc1onc(-c2ccccc2)c1C(=O)N1CCN(S(=O)(=O)c2ccc3c(c2)OCCO3)CC1	3.2µM*	-8%	4	15%[38.3 µM]	-26%[46.1 µM]	?
Cc1sc(NC(=O)c2cccs2)c(C(N)=O)c1C	11µM*	25µM*	4	-3%[38.3 µM]	-9%[46.1 µM]	-26
CS(=O)(=O)c1nc(-c2ccco2)cc(C(F)(F)F)n1	?	?	4	27%[38.3 µM]	10µM*	?
CCC(=O)N1CCCc2cc(S(=O)(=O)N3CCCc4ccccc43)ccc21	18µM*	-13%	7	26%[38.3 µM]	?	2
COC(=O)C1CC(=O)N(Cc2ccccc2)C1 (stereo not drawn)	-2%	nt	nt	4%	10%	nt
Cc1noc(C)c1CS(=O)(=O)c1ccc([N+](=O)[O-])cc1	32µM*	nt	nt	5%	-20%	nt
O=c1c(Cc2ccc(F)cc2)c(O)ccn1CCc1cnc[nH]1	15%	nt	nt	1%	17%	nt
CC(C)CNC(=O)c1ccccc1NC(=O)Nc1ccccc1	3%	-14%	-1	16%[38.3 µM]	-1%[46.1 µM]	?
COc1ccc(CN(C2CCCC2)S(=O)(=O)c2ccc(-n3cnnn3)cc2)cc1OC	1.8µM*	-12%	2	13%	-18%[46.1 µM]	1
CCC(CC)C(=O)Nc1ccc(Nc2ccccc2)cc1	-5%	-13%	nt	4%	16%	-17
Cc1cc(C)nc(NS(=O)(=O)c2ccc(NC(=O)CSc3nc(-c4ccccc4)c(C#N)c(=O)[nH]3)cc2)n1	?	nt	nt	11µM*	4µM*	nt
Cc1cccc(CNc2cc(-c3ccccc3C)ncn2)c1	?	16µM*	nt	8%	nt	nt
CC(Oc1ccccc1)C(=O)NC1CCN(Cc2ccccc2)CC1 (stereo not drawn)	3%	-5%	8	46%[38.3 µM]	0%[46.1 µM]	-84*
COc1ccc(-n2c(SCc3nnc(-c4ccccc4)o3)nnc2-c2ccccc2)cc1	-2%	-9%	5	5%[38.3 µM]	?	49
